According to PubChem BioAssay (Tox21):
“And” between values parts separate entries of the source, which are not always exact repeats. Identical values can stand only once. Records with an inconclusive call do not appear. Entries that show only a call come without a potency. A number with no mark means an inactive call. The source made the active and inactive calls. Calls come from the whole dose curve; as a rule, active = well fitted activation curve with a large enough effect in the repeat runs; inconclusive = weak or mixed curves; inactive = flat fitted curve, though single readings scatter.

assay: A CellTox Green Cytotoxicity Assay to monitor cytotoxicity in HEK293 cells - 8 hour (AID 1224884); conditions: CellTox Green fluorescence; series mostly up to 76.8 µM; cytotoxicity increase: at the top concentration; note: nearly all actives have a fitted effect of over 35% in size
Source text: National Center for Advancing Translational Sciences [NCATS]
NIH Chemical Genomics Center [NCGC]
U.S. Environmental Protection Agency [EPA]
National Institutes of Environmental Health Sciences [NIEHS]
National Toxicology Program [NTP]
Cell-based models are critical for drug discovery. Determining the natural cytotoxic effects resulting from test compounds is an essential research activity. A CellTox Green Cytotoxicity Assay to monitor cytotoxicity in real time of continues cell culture during 40 hours of the compound treatment was used to screen Tox21 10K library compounds in Hek293 cells. CellTox Green Cytotoxicity Assay is a nonlytic, homogeneous, biofluorescent method to measure cytotoxicity in cell culture after experimental manipulation. The assay system uses a proprietary asymmetric cyanine dye that is excluded from viable cells but preferentially stains the dead cell's DNA. […] Viable cells produce no appreciable increases in fluorescence. Therefore, the fluorescence signal produced by the binding interaction with dead cell DNA is proportional to cytotoxicity.
The mixture of Hek293 cell suspension and reagents were dispensed at 600cells/6 ul/well in 1536-well tissue culture treated black solid bottom plates using a Multidrop dispenser. After the assay plates were incubated at a 37 C/5% CO2 incubator for 5 hours, 23 nL of compounds dissolved in DMSO, positive and negative controls was transferred to the assay plate by a pintool work station. The plates were incubated at 37 C for 40 hours. The fluorescence intensity were measured at 0h, 8h, 16h, 24h, 32h and 40h time points using ViewLux plate reader during compound treatment.
Potency is the fitted concentration of half-maximal effect.

Compound | Potency | cytotoxicity increase
O | inactive | –
COc1cc(C(=S)N2CCOCC2)ccc1O | – | -0.395% [at 35.3 µM]
Cc1ccc(S(=O)(=O)Oc2ccc(N=Nc3ccc(-c4ccc(N=Nc5c(O)ccc6cc(S(=O)(=O)O)cc(S(=O)(=O)O)c56)c(C)c4)cc3C)cc2)cc1 | inactive | –
C/C=C/c1ccc(OCC)c(O)c1 | – | 0.132%
CC(C)(C)NCC(O)COc1ccccc1OCC1CCCO1 (stereo not given) | – | 14.3% [at 35.3 µM]
c1ccc2c(c1)-c1cccc3c1c-2cc1ccccc13 | inactive | –
Cc1cc(C2(c3cc(C)c(O)cc3C)OS(=O)(=O)c3ccccc32)c(C)cc1O | inactive | –
NC(=Nc1ccccc1)Nc1ccccc1 | inactive | –
CC(=O)O[C@]1(C(C)=O)CC[C@H]2[C@@H]3C[C@H](C)C4=CC(=O)CC[C@]4(C)[C@H]3CC[C@@]21C | inactive | –
CC(=O)CC(=O)Nc1ccc2[nH]c(=O)[nH]c2c1 | – | 0.612%
OCC(CO)N[C@H]1C[C@](O)(CO)[C@@H](O)[C@H](O)[C@H]1O | – | 10.6% [at 35.3 µM]
CCCCN(CCO)CCCC | – | 1.37%
CC(=O)N[C@@H](CS)C(=O)O | inactive | –
CCC(C)(Oc1ccc(C2(c3ccc(OC(C)(CC)C(=O)O)cc3)CCCCC2)cc1)C(=O)O (stereo not given) | – | 0.472% [at 35.3 µM]
CC(C(O)c1ccc(O)cc1)N1CCC(Cc2ccccc2)CC1 (stereo not given) | – | -2.54% [at 35.3 µM]
CCOC(=O)C(C)C(C)=O (stereo not given) | – | -0.605%
COc1ccc(CCN(C)CCCC(C#N)(c2ccc(OC)c(OC)c2)C(C)C)cc1OC (stereo not given) | inactive | –
Cc1c(O)cccc1C(=O)N[C@@H](CSc1ccccc1)[C@H](O)CN1C[C@H]2CCCC[C@H]2C[C@H]1C(=O)NC(C)(C)C | inactive | –
Cc1cccc([N+](=O)[O-])c1C(=O)O | – | -9.09%
CCC(CO)(CO)COCC(CC)(CO)CO | – | -3.19%

Compound | Potency | cytotoxicity increase
Nc1cc(S(=O)(=O)O)cc2cc(S(=O)(=O)O)cc(O)c12 | inactive | –
CN(C)c1ccc2nc3ccc(=[N+](C)C)cc-3sc2c1 | inactive | –
OCCN1CCNCC1 | inactive | –
Nc1cc(Cl)c(-c2cc(Cl)c(N)cc2Cl)cc1Cl | – | 18.1%
CO[Si](OC)(OC)c1ccccc1 | – | -7.74%
COc1ccc(CCN2CCC(Nc3nc4ccccc4n3Cc3ccc(F)cc3)CC2)cc1 | 44.6 µM (active) and 26.8 µM (active) | –
Nc1nc(=S)c2[nH]cnc2[nH]1 | inactive | –
NC(Cc1ccc(Cl)cc1)C(=O)O (stereo not given) | – | 5.18% [at 0.29 µM]
C=C(C)C(=O)O | inactive | –
CC(C)(C)NCC(O)c1cc(O)cc(O)c1 (stereo not given) | – | 2% [at 35.3 µM]
O=S(=O)(O)c1ccc2nc(-c3ccccc3)[nH]c2c1 | inactive | –
C#CC(C)(CC)OC(=O)c1ccccc1C(=O)O (stereo not given) | – | 11.4% [at 35.3 µM]
CCn1c2ccccc2c2cc(N)ccc21 | inactive | –
O=C(Oc1ccccc1)c1ccccc1O | inactive | –
NC(N)=Nc1nc(CSCC/C(N)=N/S(N)(=O)=O)cs1 | inactive | –
CCCCC/C=C/CC1CC(=O)OC1=O (stereo not given) | – | -6.18%
Nc1ccc2cc3ccccc3cc2c1 | inactive | –
BrC1CCC(Br)C(Br)CCC(Br)C(Br)CCC1Br (stereo not given) | inactive | –
CCCCCCCCCCCCCCCCCl | – | 2.79% [at 15.8 µM]
O=C(O)c1cn(-c2ccc(F)cc2)c2cc(N3CCNCC3)c(F)cc2c1=O | inactive | –
